Consider 21 molecules from PubChem BioAssay (EPA / NIEHS).

The subject of experiment [1] is rat Monoamine Oxidase, MAO-A, Central (MAOAC), gene 29253. The experiment is described as follows: NVS_ENZ_rMAOAC: NovaScreen (NVS) Enzymatic Assay for rat Monoamine Oxidase, MAO-A, Central (MAOAC) (AID 2283243).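 Also: potency refers to inhibition seen as signal drop below DMSO baseline.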 In short, it runs like this: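 Inhibition of rat brain-derived MAO-A was read by scintillation counting after 1.5 h exposure. Compounds screened first at 25 uM in duplicate, then in dose series if active.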

The test system of experiment [2] is bovine Histamine 1 Receptor (H1), gene 281231. The experiment is described as follows: NVS_GPCR_bH1: NovaScreen (NVS) G Protein-Coupled Receptor Assay for bovine Histamine 1 Receptor (H1) (AID 2283246). In short, it runs like this: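 Radioligand displacement on bovine cerebellar membranes, 1 h after dosing, filter-based scintillation read-out; loss of signal vs DMSO. Duplicate single-concentration screen at 25 uM, then concentration-response up to 50 uM for hits.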

Experiment [3] has as its target Adenosine receptor A1 (Bos taurus) (UniProt P28190). Nature of the experiment: NVS_GPCR_bAdoR_NonSelective: NovaScreen (NVS) G Protein-Coupled Receptor Assay for bovine Adenosine Receptor (AdoR), Non-selective Binding (AID 2283244). In short, it runs like this:
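Bovine striatal membranes, radioligand displacement binding, 1 h after dosing, filter-based scintillation counting. Screened in duplicate at 25 uM, then concentration-response up to 50 uM; loss of specific binding relative to DMSO.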

Experiment [4] concerns guinea pig Muscarinic, Peripheral (Mperiperal) Receptor, Non-selective Binding, gene 100379235. Nature of the experiment: NVS_GPCR_gMPeripheral_NonSelective: NovaScreen (NVS) G Protein-Coupled Receptor Assay for guinea pig Muscarinic, Peripheral (Mperiperal) Receptor, Non-selective Binding (AID 2283250). In short, it runs like this:
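Guinea pig bladder membranes, radioligand binding read 1 h after dosing by filter scintillation counting; loss of signal vs DMSO. Primary duplicate screen at 25 uM, then concentration-response up to 50 uM.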

For experiment [5], the target named is human Adenosine A1 Receptor (AdoRA1), ADORA1 (gene 134) (UniProt P30542). Nature of the experiment: NVS_GPCR_hAdoRA1: NovaScreen (NVS) G Protein-Coupled Receptor Assay for human Adenosine A1 Receptor (AdoRA1) (AID 2283254). In short, it runs like this: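 Hum. cortical membranes + radioligand, cmpd 1 h; filtration, scintillation count. Readout = decrease vs DMSO. Primary 25 uM dup; hits → conc. series.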
Sequence of human Adenosine A1 Receptor (AdoRA1), ADORA1 (gene 134) (P30542 whole entry, looked up): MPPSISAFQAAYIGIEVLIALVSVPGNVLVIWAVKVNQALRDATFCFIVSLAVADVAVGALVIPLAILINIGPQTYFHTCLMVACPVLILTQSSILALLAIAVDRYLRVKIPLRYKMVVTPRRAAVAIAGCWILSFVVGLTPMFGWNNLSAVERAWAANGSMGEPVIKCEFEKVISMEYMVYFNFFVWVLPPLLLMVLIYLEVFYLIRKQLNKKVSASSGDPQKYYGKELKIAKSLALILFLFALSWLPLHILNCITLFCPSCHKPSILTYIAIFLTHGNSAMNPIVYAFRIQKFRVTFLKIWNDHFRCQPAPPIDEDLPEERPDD

Experiment [6] has as its target human Serotonin, 5-Hydroxytryptamine Receptor 7 (5HT7), HTR7 (gene 3363) (UniProt P34969). Nature of the experiment: NVS_GPCR_h5HT7: NovaScreen (NVS) G Protein-Coupled Receptor Assay for human Serotonin, 5-Hydroxytryptamine Receptor 7 (5HT7) (AID 2283255).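 Also: hits reduce specific radioligand binding relative to DMSO.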 In a few lines: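 Radioligand displacement on membranes from CHO cells expressing human 5HT7, 1 h incubation, filter-based scintillation counting. Primary screen used a single 25 uM concentration in duplicate; actives were followed up in concentration series.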

The target in experiment [7] is human Adenosine A2a Receptor (AdoRA2a), ADORA2A (gene 135) (UniProt P29274). Nature of the experiment: NVS_GPCR_hAdoRA2a: NovaScreen (NVS) G Protein-Coupled Receptor Assay for human Adenosine A2a Receptor (AdoRA2a) (AID 2283256). In short, it runs like this:
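Cell-free radioligand binding on membranes from HEK293 expressing the receptor; competitive displacement read 1.5 h after dosing by filter-based scintillation counting. Primary screen in duplicate at 25 uM; actives followed in concentration series, with DMSO as baseline.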

Experiment [8] addresses rat Monoamine Oxidase, MAO-B, Peripheral (MAOBP), Maob (gene 25750) (UniProt P19643). Nature of the experiment: NVS_ENZ_rMAOBP: NovaScreen (NVS) Enzymatic Assay for rat Monoamine Oxidase, MAO-B, Peripheral (MAOBP) (AID 2283242).
The nature of experiment [9]: NVS_GPCR_bNPY_NonSelective: NovaScreen (NVS) G Protein-Coupled Receptor Assay for bovine Neuropeptide Y (NPY) Receptor, Non-selective Binding (AID 2283245). In a few lines:
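Bovine hippocampal membranes incubated 1 hour with radioligand and test chemical. Bound ligand measured by filter-based scintillation counting. Single-concentration screen at 25 uM in duplicate, then concentration-response up to 50 uM.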

For experiment [10], the target named is guinea pig Leukotriene D4 Receptor (LTD4), CYSLTR1 (gene 100135514) (UniProt Q2NNR5). Nature of the experiment: NVS_GPCR_gLTD4: NovaScreen (NVS) G Protein-Coupled Receptor Assay for guinea pig Leukotriene D4 Receptor (LTD4) (AID 2283248). In a few lines: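 Radioligand displacement on guinea pig lung membranes, 1 h incubation, filtration and scintillation counting; DMSO as negative control. Duplicate 25 uM primary screen, then singleton concentration-response up to 50 uM.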
Sequence of guinea pig Leukotriene D4 Receptor (LTD4), CYSLTR1 (gene 100135514) (Q2NNR5 whole entry, looked up): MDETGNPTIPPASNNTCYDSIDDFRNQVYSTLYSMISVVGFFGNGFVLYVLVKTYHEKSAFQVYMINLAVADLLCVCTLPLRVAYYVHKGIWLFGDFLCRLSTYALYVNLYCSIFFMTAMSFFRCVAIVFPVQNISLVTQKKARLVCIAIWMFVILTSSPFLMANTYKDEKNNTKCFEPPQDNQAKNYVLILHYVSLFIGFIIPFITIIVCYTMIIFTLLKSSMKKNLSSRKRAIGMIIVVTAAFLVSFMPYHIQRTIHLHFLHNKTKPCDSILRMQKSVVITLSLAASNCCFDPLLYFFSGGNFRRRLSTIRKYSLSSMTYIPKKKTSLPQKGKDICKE

Experiment [11] has as its target guinea pig Opioid, Kappa 1 Receptor (OpiateK), OPRK1 (gene 100135587) (UniProt P41144). The experiment is described as follows: NVS_GPCR_gOpiateK: NovaScreen (NVS) G Protein-Coupled Receptor Assay for guinea pig Opioid, Kappa 1 Receptor (OpiateK) (AID 2283252).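 Also: radioligand displacement from kappa opioid receptor in guinea pig cerebellar membranes; active means reduced radioligand binding relative to DMSO.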 In a few lines:
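Signal is scintillation counts of filter-trapped radioligand bound to guinea pig cerebellar membrane receptor, measured 2 hours post-dosing. Activity is loss of binding versus DMSO, first at 25 uM in duplicate, then as concentration series for actives.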

Experiment [12] addresses human Serotonin, 5-Hydroxytryptamine Receptor 6 (5HT6), HTR6 (gene 3362) (UniProt P50406). Nature of the experiment: NVS_GPCR_h5HT6: NovaScreen (NVS) G Protein-Coupled Receptor Assay for human Serotonin, 5-Hydroxytryptamine Receptor 6 (5HT6) (AID 2283253). In a few lines:
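Radioligand binding to 5HT6 in HEK293-derived membranes, cell-free, 1 h after dosing; bound ligand measured by filter-based scintillation counting. Primary screen in duplicate at 25 uM; actives retested in concentration series.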

Experiment [13] deals with human Serotonin, 5-Hydroxytryptamine Receptor 5A (5HT5A), HTR5A (gene 3361) (UniProt P47898). The experiment is described as follows: NVS_GPCR_h5HT5A: NovaScreen (NVS) G Protein-Coupled Receptor Assay for human Serotonin, 5-Hydroxytryptamine Receptor 5A (5HT5A) (AID 2283251). In a few lines:
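Cell-free radioligand displacement binding on HEK293-derived membrane protein, 1 h incubation, filter-based scintillation counting. Primary screen in duplicate at 25 uM, actives followed in concentration series; loss of signal fitted versus DMSO.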

Experiment [14] concerns bovine Angiotensin II Receptor Type 2 (AT2), gene 407157. The experiment is described as follows: NVS_GPCR_bAT2: NovaScreen (NVS) G Protein-Coupled Receptor Assay for bovine Angiotensin II Receptor Type 2 (AT2) (AID 2283240). In a few lines: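 Radioligand displacement on bovine cerebellar membranes, 1 hour incubation, filter-based scintillation counting; loss of signal vs DMSO. Duplicate single-point screen at 25 uM, then concentration-response to 50 uM maximum.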

Experiment [15] has as its system guinea pig Leukotriene B4 Receptor (LTB4), gene 100379538. Nature of the experiment: NVS_GPCR_gLTB4: NovaScreen (NVS) G Protein-Coupled Receptor Assay for guinea pig Leukotriene B4 Receptor (LTB4) (AID 2283247). In a few lines:
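Radioligand displacement on guinea pig spleen membranes, filter-based scintillation counting 2 h after dosing. Primary duplicate single point at 25 uM; hits over threshold (e.g. 30% inhibition) run in concentration-response up to 50 uM, DMSO baseline.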

The target in experiment [16] is human Adrenergic, Alpha 2A Receptor (Adra2A), ADRA2A (gene 150) (UniProt P08913). Nature of the experiment: NVS_GPCR_hAdra2A: NovaScreen (NVS) G Protein-Coupled Receptor Assay for human Adrenergic, Alpha 2A Receptor (Adra2A) (AID 2283257). In a few lines: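 Radioligand filter-binding was run on HT29-derived membranes, cell-free, read by scintillation counting 1 h after dosing. Primary screening was in duplicate at 25 uM, with concentration series in follow-up. Loss of signal versus DMSO indicates displacement.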
Sequence of human Adrenergic, Alpha 2A Receptor (Adra2A), ADRA2A (gene 150) (P08913 whole entry, looked up): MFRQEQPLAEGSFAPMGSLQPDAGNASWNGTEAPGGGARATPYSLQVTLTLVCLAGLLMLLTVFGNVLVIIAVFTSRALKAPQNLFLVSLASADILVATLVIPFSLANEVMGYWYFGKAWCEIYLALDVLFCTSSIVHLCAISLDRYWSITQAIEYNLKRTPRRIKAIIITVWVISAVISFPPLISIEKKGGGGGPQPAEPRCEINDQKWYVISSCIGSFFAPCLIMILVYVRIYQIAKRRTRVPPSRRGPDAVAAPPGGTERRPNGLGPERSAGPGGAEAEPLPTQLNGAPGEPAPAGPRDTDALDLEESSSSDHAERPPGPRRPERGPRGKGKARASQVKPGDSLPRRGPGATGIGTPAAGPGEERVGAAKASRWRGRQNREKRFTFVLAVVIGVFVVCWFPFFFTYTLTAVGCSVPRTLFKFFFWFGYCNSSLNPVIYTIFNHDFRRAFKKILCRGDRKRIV

In experiment [17] the target is human Adrenergic, Alpha 2c Receptor (Adra2C), ADRA2C (gene 152) (UniProt P18825). The experiment is described as follows: NVS_GPCR_hAdra2C: NovaScreen (NVS) G Protein-Coupled Receptor Assay for human Adrenergic, Alpha 2c Receptor (Adra2C) (AID 2283259). In short, it runs like this: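 Radioligand binding on Sf9-expressed receptor membranes, 1 h after chemical dosing, filter-based scintillation read-out. Loss of binding fitted positively versus DMSO; primary duplicate screen at 25 uM, actives retested in concentration series.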
Sequence of human Adrenergic, Alpha 2c Receptor (Adra2C), ADRA2C (gene 152) (P18825 whole entry, looked up): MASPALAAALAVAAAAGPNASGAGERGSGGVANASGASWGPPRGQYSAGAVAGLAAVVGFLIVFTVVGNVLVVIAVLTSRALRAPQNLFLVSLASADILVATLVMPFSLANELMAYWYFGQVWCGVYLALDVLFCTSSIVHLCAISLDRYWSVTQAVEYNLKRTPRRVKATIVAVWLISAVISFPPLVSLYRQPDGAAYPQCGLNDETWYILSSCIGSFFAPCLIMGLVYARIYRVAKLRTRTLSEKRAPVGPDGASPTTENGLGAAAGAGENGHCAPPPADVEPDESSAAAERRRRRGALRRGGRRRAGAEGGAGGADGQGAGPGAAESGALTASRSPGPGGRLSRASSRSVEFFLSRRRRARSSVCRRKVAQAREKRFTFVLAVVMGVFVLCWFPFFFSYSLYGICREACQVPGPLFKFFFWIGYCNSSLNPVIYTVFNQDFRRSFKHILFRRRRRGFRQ

Results filed as inconclusive are left out. Active and inactive are the calls of the source. The calls were made as follows: active = hit-call score of the fitted dose curve at least 0.9, where 1 is the maximum; inconclusive = response in the unintended direction; inactive = score below 0.9.

Sequence of Adenosine receptor A1 (Bos taurus) (P28190 whole entry, looked up): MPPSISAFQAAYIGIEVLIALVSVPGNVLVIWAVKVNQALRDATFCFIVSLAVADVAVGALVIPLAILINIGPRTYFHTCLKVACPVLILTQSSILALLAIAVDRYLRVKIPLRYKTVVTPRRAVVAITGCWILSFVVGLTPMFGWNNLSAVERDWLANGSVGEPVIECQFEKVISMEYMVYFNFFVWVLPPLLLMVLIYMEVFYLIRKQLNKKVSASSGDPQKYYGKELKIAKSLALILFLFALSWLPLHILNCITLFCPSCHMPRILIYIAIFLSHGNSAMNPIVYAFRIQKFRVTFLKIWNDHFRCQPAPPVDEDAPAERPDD
Sequence of human Serotonin, 5-Hydroxytryptamine Receptor 6 (5HT6), HTR6 (gene 3362) (P50406 whole entry, looked up): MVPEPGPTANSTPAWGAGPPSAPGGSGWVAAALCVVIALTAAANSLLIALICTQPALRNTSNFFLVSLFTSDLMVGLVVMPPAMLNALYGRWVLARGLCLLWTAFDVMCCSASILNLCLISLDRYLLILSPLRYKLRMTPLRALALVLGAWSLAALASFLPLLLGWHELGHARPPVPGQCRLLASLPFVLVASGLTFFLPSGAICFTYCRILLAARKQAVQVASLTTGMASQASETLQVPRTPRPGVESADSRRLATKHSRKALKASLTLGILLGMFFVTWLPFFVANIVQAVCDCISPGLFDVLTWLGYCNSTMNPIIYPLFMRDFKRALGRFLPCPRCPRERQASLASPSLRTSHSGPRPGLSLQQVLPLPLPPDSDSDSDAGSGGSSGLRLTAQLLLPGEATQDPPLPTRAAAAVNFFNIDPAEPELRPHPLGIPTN
Sequence of guinea pig Opioid, Kappa 1 Receptor (OpiateK), OPRK1 (gene 100135587) (P41144 whole entry, looked up): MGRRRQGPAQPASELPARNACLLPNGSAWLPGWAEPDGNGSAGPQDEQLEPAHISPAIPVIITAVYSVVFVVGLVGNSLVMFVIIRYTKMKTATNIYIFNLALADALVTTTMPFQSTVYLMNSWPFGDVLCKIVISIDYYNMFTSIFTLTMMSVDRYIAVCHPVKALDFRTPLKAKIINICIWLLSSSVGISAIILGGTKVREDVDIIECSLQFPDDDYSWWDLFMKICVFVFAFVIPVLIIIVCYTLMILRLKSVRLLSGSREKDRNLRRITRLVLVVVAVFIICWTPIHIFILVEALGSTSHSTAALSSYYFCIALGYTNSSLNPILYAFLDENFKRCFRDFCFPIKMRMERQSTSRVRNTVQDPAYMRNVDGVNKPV
Sequence of human Serotonin, 5-Hydroxytryptamine Receptor 7 (5HT7), HTR7 (gene 3363) (P34969 whole entry, looked up): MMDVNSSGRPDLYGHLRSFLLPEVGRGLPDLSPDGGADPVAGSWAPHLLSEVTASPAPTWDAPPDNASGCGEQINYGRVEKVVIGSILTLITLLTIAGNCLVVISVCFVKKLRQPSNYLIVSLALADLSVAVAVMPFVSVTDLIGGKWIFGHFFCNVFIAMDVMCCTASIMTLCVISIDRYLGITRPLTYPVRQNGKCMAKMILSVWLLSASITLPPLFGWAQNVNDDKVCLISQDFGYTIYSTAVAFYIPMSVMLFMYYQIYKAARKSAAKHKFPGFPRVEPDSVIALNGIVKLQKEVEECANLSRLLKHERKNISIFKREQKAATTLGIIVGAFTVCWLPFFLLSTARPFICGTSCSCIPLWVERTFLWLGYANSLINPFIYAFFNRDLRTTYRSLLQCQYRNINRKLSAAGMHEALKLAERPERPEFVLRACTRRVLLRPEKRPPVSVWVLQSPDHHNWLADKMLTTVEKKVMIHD
Sequence of rat Monoamine Oxidase, MAO-B, Peripheral (MAOBP), Maob (gene 25750) (P19643 whole entry, looked up): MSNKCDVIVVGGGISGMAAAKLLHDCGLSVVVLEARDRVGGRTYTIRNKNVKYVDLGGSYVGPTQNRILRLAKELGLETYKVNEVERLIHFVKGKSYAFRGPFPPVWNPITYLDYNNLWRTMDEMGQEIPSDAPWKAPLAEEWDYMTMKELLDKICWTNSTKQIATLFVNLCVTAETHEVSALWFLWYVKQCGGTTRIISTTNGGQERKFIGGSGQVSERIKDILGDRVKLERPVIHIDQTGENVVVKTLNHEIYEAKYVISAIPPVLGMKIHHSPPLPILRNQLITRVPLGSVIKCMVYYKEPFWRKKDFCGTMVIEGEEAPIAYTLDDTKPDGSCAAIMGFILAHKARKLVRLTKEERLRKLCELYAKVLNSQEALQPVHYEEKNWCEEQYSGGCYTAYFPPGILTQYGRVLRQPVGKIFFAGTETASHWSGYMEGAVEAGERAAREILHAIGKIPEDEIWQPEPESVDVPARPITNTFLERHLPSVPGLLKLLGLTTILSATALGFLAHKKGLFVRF
Sequence of human Adenosine A2a Receptor (AdoRA2a), ADORA2A (gene 135) (P29274 whole entry, looked up): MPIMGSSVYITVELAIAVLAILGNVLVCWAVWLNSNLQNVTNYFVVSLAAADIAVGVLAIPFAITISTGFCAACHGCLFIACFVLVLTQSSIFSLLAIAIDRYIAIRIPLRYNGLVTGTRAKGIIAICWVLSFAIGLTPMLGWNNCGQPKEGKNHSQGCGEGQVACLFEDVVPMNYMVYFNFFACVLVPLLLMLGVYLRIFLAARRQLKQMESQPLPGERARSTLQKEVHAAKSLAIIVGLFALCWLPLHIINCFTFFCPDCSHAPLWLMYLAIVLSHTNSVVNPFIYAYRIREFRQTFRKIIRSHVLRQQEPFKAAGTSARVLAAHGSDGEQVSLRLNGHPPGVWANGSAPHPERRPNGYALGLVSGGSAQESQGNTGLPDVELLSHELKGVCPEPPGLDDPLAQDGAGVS
Sequence of human Serotonin, 5-Hydroxytryptamine Receptor 5A (5HT5A), HTR5A (gene 3361) (P47898 whole entry, looked up): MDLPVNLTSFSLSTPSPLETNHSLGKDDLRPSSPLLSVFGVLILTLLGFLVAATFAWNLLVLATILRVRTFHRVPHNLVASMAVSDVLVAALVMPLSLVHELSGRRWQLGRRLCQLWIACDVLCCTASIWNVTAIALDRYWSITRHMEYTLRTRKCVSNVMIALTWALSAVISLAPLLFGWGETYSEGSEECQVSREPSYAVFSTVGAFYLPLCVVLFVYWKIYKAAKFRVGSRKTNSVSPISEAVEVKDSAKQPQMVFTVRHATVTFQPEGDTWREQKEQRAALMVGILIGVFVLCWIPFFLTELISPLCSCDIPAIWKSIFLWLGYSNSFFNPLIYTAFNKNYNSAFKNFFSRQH

In the case of `CN(C)C(=O)Nc1cccc(C(F)(F)F)c1`, in experiment [1], the AC50 (in general, the midpoint of the concentration-response curve, whichever way the signal moves) is 29.7 µM (active). Also, the molecule was classed as inactive in experiment [2].

Turning to `Cc1cc(C2CC2)nc(Nc2ccccc2)n1`, the AC50 in [3] was 25 µM (active); in experiment [5] it was 9.57 µM (active); in experiment [6] it was 25 µM (active); in experiment [7] it was 14.1 µM (active). In experiment [4], the outcome was inactive.

Turning to `Nc1nc(N)nc(NC2CC2)n1`, in [8], the molecule was called inactive.

For the molecule `CC(C1CC1)C(O)(Cn1cncn1)c1ccc(Cl)cc1` (stereo unspecified), in [8], the result was inactive.

Turning to `COP(=O)(OC)OC(Br)C(Cl)(Cl)Br` (stereo unspecified), the AC50 is 25 µM (active) in experiment [3], 0.00229 µM (active) in experiment [10], 33.3 µM (active) in [11] and 9.88 µM (active) in experiment [12]. In addition, the molecule was classed as inactive in experiment [9].

As for `CCc1cccc(C)c1N(C(=O)CCl)C(C)COC` (stereo unspecified), the result in experiment [1] was inactive. Also, in [11], the AC50 was 16.2 µM (active).

For `CSc1nc(NC(C)C)nc(NC(C)C)n1`, the AC50 in experiment [3] was 5.37 µM (active); in experiment [5], 3.54 µM (active); in experiment [7], 4.59 µM (active).

`C[Si](Cn1cncn1)(c1ccc(F)cc1)c1ccc(F)cc1`: the AC50 is 34 µM (active) in [1], 7.85 µM (active) in experiment [13], 25 µM (active) in experiment [11] and 16.6 µM (active) in experiment [6].

`CON=C(C(=O)OC)c1ccccc1CON=C(C)c1cccc(C(F)(F)F)c1`: in experiment [14], the result was inactive.

Turning to `CCNc1nc(Cl)nc(NC(C)(C)C#N)n1`, in experiment [3], the AC50 is 13.3 µM (active).

Turning to `CCOP(=O)(SC(C)CC)N1CCSC1=O` (stereo unspecified), in [2], the molecule was classed as inactive.

Take `O=C(O)c1cc(Oc2ccc(C(F)(F)F)cc2Cl)ccc1[N+](=O)[O-]`: the molecule was called inactive in experiment [15].

As for `CCOP(=S)(OCC)Oc1cc(C)nc(C(C)C)n1`, in [10], the molecule was called inactive.

In the case of `CCCOCC(=Nc1ccc(Cl)cc1C(F)(F)F)n1ccnc1`, the molecule was classed as inactive in [10].

Take `C=C(C)[C@H]1Cc2c(ccc3c2O[C@@H]2COc4cc(OC)c(OC)cc4[C@@H]2C3=O)O1`: in experiment [12], the AC50 is 1.13 µM (active).

On to `CC(C)N(C(=O)SCC(Cl)=C(Cl)Cl)C(C)C`, for which the outcome in experiment [12] was inactive.

In the case of `CC(C)=CC1C(C(=O)OCN2C(=O)C3=C(CCCC3)C2=O)C1(C)C` (stereo unspecified), in [6], the outcome was inactive.

As to `CC(C)[C@H](C(=O)O[C@H](C#N)c1cccc(Oc2ccccc2)c1)c1ccc(Cl)cc1`, in experiment [6], the half-maximal activity concentration (AC50) was 6.87 µM (active).

For `CCOP(=S)(OCC)Oc1ccc2c(C)c(Cl)c(=O)oc2c1`, in [16], the molecule was called inactive.

Regarding `C[N+]1(C)CCCCC1`, in [17], the call was inactive.

For the molecule `CCc1cnc(C2=NC(C)(C(C)C)C(=O)N2)c(C(=O)O)c1` (stereo unspecified), the result in experiment [17] was inactive.
